# Inconclusive results are not listed. Values without a mark were called inactive. Calls of active or inactive are those of the source. Calls come from the whole dose curve; as a rule, active = well fitted cell-killing curve with a large enough effect; inconclusive = small, poorly fitted or top-dose-only effect, or effect the other way; inactive = no such curve, though single readings can be large or run the other way.
# Test: Viability qHTS for spleen associated tyrosine kinase inhibitor (SYKi) drug resistant MV4-11 cells (AID 1963824); note: nearly all actives have a fitted effect of over 35% in size
# Details: SYKi-resistant MV4-11 viability, CellTiter-Glo, 72 h; series mostly up to 45 µM
# Method in brief: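 SYK-inhibitor-resistant MV4-11 AML cells were seeded at 500 per well onto compound and cultured 72 hours (37 °C, 5% CO2). CellTiter-Glo was then added, and after 10 min at room temperature, luminescence gave viability.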
# Potency is the fitted concentration of half-maximal effect.
SMILES,Potency,"viability, % of control"
CC1CCC23COC(=O)C2=CC(O)CC3C1(C)CCC1=CC(O)OC1=O (stereo unspecified),inactive,–
CC(=O)c1c(C)cccc1O[C@@H]1O[C@H](CO)[C@@H](O)[C@H](O)[C@H]1O,inactive,–
CCCc1cc(C(=O)N[C@H](Cc2ccc(-c3cccc(OC(F)(F)F)c3)nc2)C(=O)N[C@@H]2CCNC2)sc1C,7.42 µM (active),–
CC1=CC(=O)CC2C1(O)CCC(C)C21CC(c2ccoc2)OC1=O (stereo unspecified),inactive,–
CC(C)CC(=O)O[C@@H]1OC=C(CO[C@@H]2O[C@H](CO)[C@@H](O)[C@H](O)[C@H]2O)[C@H]2[C@@H]3O[C@H]3[C@@](O)(CO)[C@@H]12,inactive,–
CC[C@@H]1C(=O)O[C@]23C=C[C@@H]4C(C(=O)OC)=CO[C@H](O[C@@H]12)[C@@H]43,5.17 µM (active),–
CC(=O)N[C@H]1[C@H](O[C@H]2CC[C@@]3(C)C(CC[C@]4(C)C3CC=C3C5CC(C)(C)CC[C@]5(C(=O)O)[C@H](O[C@@H]5O[C@H](CO)[C@@H](O)[C@H](O)[C@H]5O)C[C@]34C)C2(C)C)O[C@H](CO[C@@H]2OC[C@H](O)[C@H](O)[C@H]2O[C@@H]2OC[C@@H](O)[C@H](O)[C@H]2O)[C@@H](O)[C@@H]1O (stereo partly specified),–,81.4% [at 9.25 µM]
O=c1ccc2ccc(OCCCCN3CCN(c4cccc5sccc45)CC3)cc2[nH]1,7.31 µM (active),–
C=C(C(=O)O)C1CCC2(C)CCC(O)C(C)(O)C2C1 (stereo unspecified),inactive,–
CC(C)CC1NC(=O)C(C(C)c2ccccc2)NC(=O)C(C(C)C)NC(=O)C(C)NC(=O)CCCNC(=O)C(Cc2c[nH]c3ccccc23)NC(=O)C(C)NC1=O (stereo unspecified),inactive,–
C[C@@H]1CC[C@@]2(OC1)O[C@H]1C[C@H]3[C@@H]4CC=C5C[C@@H](O)CC[C@]5(C)[C@H]4CC[C@]3(C)[C@H]1[C@@H]2C,inactive,–
CNc1nc(-c2ccc3c(N)n[nH]c3c2)cc(N2C[C@@H](C(=O)NC3CCCCC3)CC[C@H]2C)n1,5.9 µM (active),–
CC(C)[C@@](C)(O)[C@@H]1CN(c2nc(-c3[nH]nc4ncccc34)c(F)cc2Cl)CCN1,0.731 µM (active),–
CCCCOc1ccc(CC/C=C2\SC(=O)N(CCN)C2=O)cc1,2.91 µM (active),–
CN1c2ccccc2C(=O)N2CCC3c4ccccc4NC3C21 (stereo unspecified),1.8 µM (active),–
O=C1OCc2cc3cccc(O[C@@H]4O[C@H](CO)[C@@H](O)[C@H](O)[C@H]4O)c3c(O)c21,inactive,–
C=C1CC2OC(=O)C(=C)C2C(OC(=O)/C(C)=C\C)CC2(C)OC1=CC2=O (stereo unspecified),0.453 µM (active),–
C[C@@H]1O[C@@H](O[C@H]2[C@H](OC(=O)[C@]34CCC(C)(C)C[C@H]3C3=CCC5[C@@]6(C)CC[C@H](O[C@@H]7O[C@H](CO[C@@H]8OC[C@H](O)[C@H](O)[C@H]8O[C@@H]8OC[C@@H](O)[C@H](O)[C@H]8O)[C@@H](O)[C@H](O)[C@H]7O)C(C)(C)C6CC[C@@]5(C)[C@]3(C)C[C@H]4O)O[C@H](CO)[C@@H](O)[C@@H]2O)[C@H](O[C@@H]2O[C@H](CO)[C@@H](O)[C@H](O)[C@H]2O)[C@H](O)[C@H]1O[C@@H]1OC[C@@H](O)[C@H](O[C@@H]2OC[C@@H](O)[C@H](O)[C@H]2O)[C@H]1O (stereo partly specified),–,88.9% [at 4.97 µM]
CNCCC=C1c2ccccc2CCc2ccccc21,14.6 µM (active),–
CCC1C(=O)N(C)c2cnc(Nc3ccc(C(=O)NC4CCC(N5CCN(CC6CC6)CC5)CC4)cc3OC)nc2N1C(C)C (stereo unspecified),0.0116 µM (active),–
CC(C)(O[C@@H]1O[C@H](CO)[C@@H](O)[C@H](O)[C@H]1O)C(OC(=O)/C=C\c1ccc(O)cc1)C(=O)OCc1ccc(O[C@@H]2O[C@H](CO)[C@@H](O)[C@H](O)[C@H]2O)cc1 (stereo partly specified),inactive,–
CCC(C)/C=C(C)/C=C/C1=CC2=C(Cl)C(=O)C(C)(OC(C)=O)C(=O)C2(O)C(OC)O1 (stereo unspecified),7.96 µM (active),–
C[C@@H]1CC[C@H]2C(C)(C)[C@H](O)[C@H](O)C[C@]2(C)[C@@]12Cc1c(O)cc3c(c1O2)CNC3=O,inactive,–
Cc1ccc(-c2ccc3c(ccc4sc5c(c43)NC[C@@H](C)NC5=O)n2)cn1,2.91 µM (active),–
COC(=O)c1ccccc1O[C@@H]1O[C@H](CO[C@@H]2OC[C@@H](O)[C@H](O)[C@H]2O)[C@@H](O)[C@H](O)[C@H]1O,inactive,–
CC1(C)SC2C(NC(=O)[C@H](NC(=O)N3CCNC3=O)c3ccccc3)C(=O)N2C1C(=O)O (stereo partly specified),inactive,–

# — PubChem BioAssay (NCATS)
